Screening data as filed in PubChem.
The list is not random: actives were taken first. Their share in the collection is about 1.6%.
OPRM1-OPRD1 ag: agonists of human mu-delta opioid receptor heterodimerization | AID 504326 | cells, OPRM1-OPRD1 heterodimerization, luminescence | 0.3% of 340,000 active | P35372+P41143 | activation, % at 9.3 µM; in the data active = activation above about 18%;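 also: 0% = vehicle-treated cells and 100% = reference agonist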
m5-HT2A agonist: mouse HTR2A agonism via beta-arrestin recruitment | P35363 | CHO-K1 mHTR2A beta-arrestin complementation, luminescence; percent of 30 µM serotonin response | activation, % at 7.6 µM | 0.66% of 360,000 active;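 active = activation above a run cutoff, the mean activation of all tested compounds plus 3 SD, cut at about 14% in these data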;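 also: 0% = plate median of compound wells and 100% = 30 µM serotonin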
Target sequence (P35363 whole entry, looked up): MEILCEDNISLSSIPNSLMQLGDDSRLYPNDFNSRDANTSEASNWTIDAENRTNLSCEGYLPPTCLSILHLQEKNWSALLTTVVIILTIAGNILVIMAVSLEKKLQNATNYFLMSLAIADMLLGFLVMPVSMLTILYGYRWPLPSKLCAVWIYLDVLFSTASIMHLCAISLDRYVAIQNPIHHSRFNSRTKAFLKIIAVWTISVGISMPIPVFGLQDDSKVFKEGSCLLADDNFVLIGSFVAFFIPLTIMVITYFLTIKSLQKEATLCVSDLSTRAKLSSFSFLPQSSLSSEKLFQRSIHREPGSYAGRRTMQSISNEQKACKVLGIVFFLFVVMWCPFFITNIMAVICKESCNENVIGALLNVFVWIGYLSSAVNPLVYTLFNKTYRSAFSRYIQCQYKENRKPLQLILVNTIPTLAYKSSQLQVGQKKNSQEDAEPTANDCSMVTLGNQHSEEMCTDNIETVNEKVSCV
HTR5A inv ag: HTR5A inverse agonism, opioid heterodimer counter-screen | inhibition, % at 9.3 µM | HTR5A cell line, luminescence | P47898 | 0.083% of 340,000 active | AID 504634; in the data active = inhibition mostly above about 23%, no sharp cut-off; inactive = mostly below about 18%;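 also: 0% = cells with DMSO and 100% = no-cell wells with DMSO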
HTR5A ag ctr: HTR5A agonism, opioid heterodimer counter-screen | P47898 | HTR5A agonist assay, luminescence, cell-based | activation, % at 9.3 µM | 0.61% of 340,000 active; in the data active = activation mostly above about 9.5%, no sharp cut-off; inactive = mostly below about 7.6%;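 also: 0% = cells with vehicle only and 100% = reference agonist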
OPRM1-OPRD1 inv: inverse agonists of human mu-delta opioid receptor heterodimerization. P35372+P41143. inhibition, % at 9.3 µM. cell-based MOR-DOR heterodimer luminescence, inverse agonism. 0.21% of 340,000 active; in the data active = inhibition above about 22%, passing the limit was not always enough;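 also: 0% = cells with DMSO and 100% = wells without cells with DMSO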
An asterisk follows results filed as active; · = not tested or not shown.

SMILES | OPRM1-OPRD1 ag | m5-HT2A agonist | HTR5A inv ag | HTR5A ag ctr | OPRM1-OPRD1 inv
Nc1nc(Br)c2ccccc2c1-c1ccccc1 | 5.2 | -7.8 | -11.9 | 4.2 | -27.1
CC(C)(C)c1cc(NC(=O)Nc2ccccc2)no1 | 6.2 | 5.8 | -43.7 | 11.3* | -29.4
O=C(NC(c1ccc(F)cc1)c1ccc2ccccc2n1)C1CCN(Cc2cccc(C(F)(F)F)c2)CC1 (stereo not drawn) | · | -6.2 | · | · | ·
CC(CC(=O)Nc1ccc2c(c1)c(=O)n(C)n2-c1ccccc1F)c1ccccc1 (stereo not drawn) | · | 3.6 | · | · | ·
COC(=O)N1CCCCC1c1cc(C(=O)Nc2ccc(OC)cc2C)no1 (stereo not drawn) | · | 4.7 | · | · | ·
Nc1nc(N)c2c(ccc3nccc32)[nH]1 | -0.6 | -5.6 | -42.3 | 11.9* | 2.6
O=C(C[C@H]1CC[C@@H](NC(=O)C2CC2)[C@@H](CO)O1)NCc1ccccc1Cl | · | -3.0 | · | · | ·
CCCNC(=O)C1(C)CCCN(C/C=C/c2ccccc2)C1 (stereo not drawn) | · | -4.7 | · | · | ·
COc1ccc(-n2nnc3c(=O)n(Cc4ccccc4C)cnc32)cc1 | -2.1 | 1.6 | -8.6 | -0.2 | 11.5
O=S1(=O)CC(N2CCN(Cc3ccccc3F)CC2)CN1Cc1cn(Cc2ccc(F)cc2)nn1 (stereo not drawn) | · | 10.5 | · | · | ·
O=C(N/N=C/C1C(c2ccccc2)C1(Cl)Cl)c1cccc(Br)c1 (stereo not drawn) | -0.8 | -7.3 | -6.8 | 11.1* | 4.7
COc1ccc(-c2nc(NC(=O)c3ccc(OCC(=O)Nc4ccc(F)cc4)c(OC)c3)sc2C)cc1 | 19.3* | -0.8 | 5.9 | 15.3* | -102.5
O=C1C(Cl)=C(N2CCC(C(=O)O)CC2)C(=O)c2ccccc21 | 4.3 | -2.7 | 0.5 | -1.2 | -22.2
O=c1[nH]c2ccccc2cc1-c1nnn(-c2ccc(F)cc2)n1 | 0.4 | 1.2 | -1.7 | 0.1 | -2.3
Oc1ccccc1/C=N/NC(=S)NCCc1ccccc1 | 5.2 | -0.7 | -38.1 | 10.2* | -23.3
CC(C)Oc1ccc(S(=O)(=O)N2CCOCC2)cc1NC(=O)CSc1nnc(C2CC2)n1C | · | -0.7 | · | · | ·
O=C(CSc1nnc2c(n1)[nH]c1ccccc12)NCc1ccccc1F | 2.0 | 14.9* | -10.7 | 3.6 | -16.4
COc1c2ccoc2c(OC(C)=O)c2oc(C)cc(=O)c12 | -3.6 | 2.4 | -36.5 | 9.8* | 18.2
O=C(Cn1cc(Br)ccc1=O)Nc1ccc2c(c1)OCO2 | -1.5 | -4.1 | 11.2 | -4.6 | 6.1
CCn1nc(C)c(CN2CCC(C(=O)Nc3cccc(-c4cccc(F)c4)c3)CC2)c1C | 0.6 | 2.4 | -32.6 | 8.7* | -2.8
Cc1cc(NC(=O)CSc2nc3sc(C)c(C)c3c(=O)n2C2CCCC2)no1 | 2.5 | 16.9* | 7.3 | -3.1 | -15.2
CN(C(=O)c1cccc(NC(=O)c2cccs2)c1)c1ccccc1 | -0.3 | 6.1 | 12.2 | 11.1* | 1.5
O=C1NC[C@@H](c2ccccc2)OC(=O)[C@@H](Cc2ccc(F)cc2)C/C=C\C[C@@H]1CC(=O)N(CCO)Cc1ccccc1 | -6.8 | -4.4 | 48.2* | -19.0 | 37.1*
Cc1ccc(C)c(Cn2cnc3c(nnn3-c3ccc(F)cc3)c2=O)c1 | 5.9 | 4.2 | -25.5 | 10.3* | -32.4
COc1cc(O)c(C(CCN2CCCC2)c2ccc(N(C)C)cc2)c(OC)c1 (stereo not drawn) | -1.5 | -1.8 | 0.6 | 0.1 | 8.4
SMILES | OPRM1-OPRD1 ag | m5-HT2A agonist | HTR5A inv ag | HTR5A ag ctr | OPRM1-OPRD1 inv
Cc1ccc(OCCC(=O)OCC(=O)N2c3ccccc3CC2C)cc1 (stereo not drawn) | 2.0 | 0.7 | -17.8 | 4.9 | -10.6
Cc1ccc(CNCC(O)(c2ccccc2)c2ccc(Cl)cc2)cc1 (stereo not drawn) | 4.2 | 1.8 | -3.6 | 1.5 | -20.7
CC(Oc1ccc(Cl)cc1)C(=O)N(C)CC(=O)Nc1ccc(N2CCOCC2)cc1 (stereo not drawn) | -3.1 | -4.0 | 6.7 | 3.0 | 16.1
Cc1ccc(S(=O)(=O)NC(=O)C2(C)CCN2C(=O)C2CCCCC2)cc1 (stereo not drawn) | · | 1.5 | · | · | ·
CCc1nc2c(OCC=C(C)C)cccn2c1N(C)C(=O)c1ccc(OC)cc1 | · | -2.1 | · | · | ·
Nc1nc(Br)c2c(F)cccc2c1-c1ccc(Cl)cc1 | 10.0 | 0.2 | -38.9 | 11.4* | -55.8
CCc1ccc(C2CC3C(CN2S(=O)(=O)c2ccc(C)cc2)C(=O)CC(c2ccc(CC)cc2)N3S(=O)(=O)c2ccc(C)cc2)cc1 (stereo not drawn) | · | -2.0 | · | · | ·
COC(=O)c1cn(NC(=O)c2cccc(N(C)C)c2)c(=O)c2ccccc12 | 0.6 | 1.3 | -5.4 | 9.2* | -3.5
